Cruzain inh Det – blocks cruzain activity in presence of Triton detergent | P25779 | purified cruzain, Z-FR-AMC fluorescence, 0.01% Triton | Potency, µM, for the others: max response, negative = inhibition, usual class: inhibitors | 200,000 compounds, 0.43% hits;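 also: plate controls were neutral wells for no effect and buffer without enzyme for full effect; nearly all actives have a fitted effect of over 40% in size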
Target sequence (P25779 123-467 limits assumed): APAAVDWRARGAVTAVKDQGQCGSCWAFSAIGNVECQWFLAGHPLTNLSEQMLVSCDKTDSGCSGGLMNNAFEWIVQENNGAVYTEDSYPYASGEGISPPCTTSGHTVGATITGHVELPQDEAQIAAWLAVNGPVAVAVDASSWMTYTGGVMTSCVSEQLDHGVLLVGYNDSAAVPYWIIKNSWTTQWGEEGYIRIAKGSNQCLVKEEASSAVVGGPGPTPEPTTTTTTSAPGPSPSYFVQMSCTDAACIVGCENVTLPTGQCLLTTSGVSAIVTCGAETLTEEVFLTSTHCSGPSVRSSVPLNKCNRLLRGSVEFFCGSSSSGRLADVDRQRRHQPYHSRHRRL
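Cysteine protease activity tested under reducing, mildly acidic conditions (100 mM sodium acetate pH 5.5, 5 mM DTT) plus 0.01% Triton X-100. Cruzain 1.5 nM; substrate Z-FR-AMC 2 uM; 15 min compound preincubation at room temperature.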
Cruzain inh noDet – cruzain (T. cruzi) inhibition without detergent | 200,000 compounds, 2.3% hits | purified cruzain, Z-FR-AMC fluorescence, no detergent | Potency, µM, without a hit: max response, negative = inhibition, hits mostly inhibitors;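 also: plate controls were enzyme without inhibitor for no effect and buffer without enzyme for full effect; nearly all actives have a fitted effect of over 40% in size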
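Detergent-free condition (0.00005% Triton X-100) in acetate buffer pH 5.5 with DTT. 1.5 nM enzyme and compound were pre-mixed 15 min, then 2 uM Z-FR-AMC substrate added; reaction progress from fluorescence change between first and third reads (60 s).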
* marks the source's active call; other numbers are inactive results; ! = not active in a repeat. Compounds with a hit are over-represented: about 2.6% of the library has one in this group of screens. Calls follow the shape of the dose curve; as a rule, active = well fitted curve in the direction sought with a large enough effect; inconclusive = small, poorly fitted or top-dose-only effect, or another doubt; inactive = no such curve, though single readings can be large; an effect the other way counts as inactive or inconclusive. Potency is read from the fitted curve at half-maximal effect.

What do the screens show for `Cc1ccc(SCc2cc(=O)[nH]c(/N=C(\N)Nc3ccccc3Sc3ccccc3)n2)cc1`?
Cruzain inh Det: 2.8%; Cruzain inh noDet: 12.6µM*

Results for Cc1ccc(C)c(CN2C(=O)c3ccccc3S(=O)c3ccc(C(=O)NCc4ccccc4)cc32)c1 (stereo not drawn) ?
Cruzain inh Det: -0.4%; Cruzain inh noDet: inconclusive

How did O=C1NC(=O)C(=Cc2cn(CCOc3ccc4c(c3)OCO4)c3ccccc23)C(=O)N1 do in these assays?
Cruzain inh Det: 0.3%; Cruzain inh noDet: inconclusive

How did CCOC(=O)c1sc(NC(=O)Nc2ccccc2F)nc1C do in these assays?
Cruzain inh Det: -3.4%; Cruzain inh noDet: -7.4%

What do the screens show for `Cc1cc(-c2ccccc2)c(C#N)c(SCC(N)=O)n1`?
Cruzain inh Det: -0.3%; Cruzain inh noDet: -5.3%

Results for O=C1/C(=C/c2ccccc2O)SC(=S)N1Cc1cccnc1 ?
Cruzain inh Det: -5.6%; Cruzain inh noDet: -2.6%

What do the screens show for `CCN(CC)CCCC(C)n1c(-c2ccccc2)nc2c(NCc3ccccc3)nc(C)nc21` (stereo not drawn)?
Cruzain inh Det: -0.6%; Cruzain inh noDet: 2.7%

Results for COc1ccc(-c2nn(-c3ccccc3)cc2/C=C/C(=O)OCC(=O)Nc2ccc(C#N)cc2)cc1 ?
Cruzain inh Det: -12.8%; Cruzain inh noDet: inconclusive

Results for Cc1ccc(C)n1-c1nnc(N2CCCC(C(=O)NCc3ccc(Cl)cc3)C2)s1 (stereo not drawn) ?
Cruzain inh Det: -1.8%; Cruzain inh noDet: 7.8%

What do the screens show for `COc1cccc(C(=O)Nc2nc(-c3ccc(S(=O)(=O)N4CCOCC4)cc3)cs2)c1`?
Cruzain inh Det: 0.4%; Cruzain inh noDet: inconclusive

Results for CCOc1ccccc1N1Cc2cc(C)c(C)cc2C1 ?
Cruzain inh Det: 3.1%; Cruzain inh noDet: 25.1µM*

Results for CCc1ccccc1NC(=O)c1ccc2c(c1)N(Cc1cccc(Cl)c1)C(=O)c1ccccc1S2(=O)=O ?
Cruzain inh Det: -3.6%; Cruzain inh noDet: 15.8µM*

How did Cc1ccc(S(=O)(=O)N/N=C/c2ccc(OCC(=O)Nc3ccccc3Cl)cc2)cc1 do in these assays?
Cruzain inh Det: -0.2%; Cruzain inh noDet: 25.1µM*

How did C=CCn1c(SCn2nnc3ccccc3c2=O)nc2scc(-c3cccs3)c2c1=O do in these assays?
Cruzain inh Det: 3.8%; Cruzain inh noDet: 7.94µM*

What do the screens show for `Cc1cccc(Cn2c(C)c(C)c3cc(C(=O)NCc4ccco4)ccc32)c1`?
Cruzain inh Det: -6.3%; Cruzain inh noDet: -18.7%

How did C[C@H]1C(c2cccc(Cl)c2)=NN(c2ccccc2)[C@@H]1CO do in these assays?
Cruzain inh Det: 0.4%; Cruzain inh noDet: inconclusive

How did COc1cccc(/C=C2/SC(=S)N(CC(=O)Nc3nnc(C)s3)C2=O)c1 do in these assays?
Cruzain inh Det: -9.1%; Cruzain inh noDet: -22.7%

How did O=C(N/N=C/c1cccc([N+](=O)[O-])c1)c1cccs1 do in these assays?
Cruzain inh Det: -5.5%; Cruzain inh noDet: -3.3%

Results for COc1cc2oc(=O)cc(-c3cccc(-c4ccc(C(C)=O)cc4)c3)c2c(OC)c1OC ?
Cruzain inh Det: 1.5%; Cruzain inh noDet: 19.2%

Results for CC(=O)N1CCc2cc(S(=O)(=O)C(C)CC(=O)Nc3ccc(Br)c(C)c3)ccc21 (stereo not drawn) ?
Cruzain inh Det: -6.0%; Cruzain inh noDet: -5.0%

Results for COc1cccc(OCC(=O)NNC(=O)c2ccc(-c3ccccc3)cc2)c1 ?
Cruzain inh Det: 0.7%; Cruzain inh noDet: 25.1µM*

How did CCOC(=O)c1c(NC(=O)CN2C(=O)NC3(CCCCCC3)C2=O)sc(C)c1-c1ccc(C)cc1 do in these assays?
Cruzain inh Det: -4.4%; Cruzain inh noDet: inconclusive

Results for COc1cccc(NS(=O)(=O)c2ccc3[nH]cc(C(=O)NCCc4ccc(C)cc4)c(=O)c3c2)c1 ?
Cruzain inh Det: 2.9%; Cruzain inh noDet: 12.6µM*

How did O=C(Nc1nc(-c2cccs2)cs1)c1cc2ccccc2oc1=O do in these assays?
Cruzain inh Det: 0.4%; Cruzain inh noDet: -1.4%

Results for Cc1ccc(S(=O)(=O)c2nnn3c2nc(NC2CCCCC2)c2sccc23)cc1C ?
Cruzain inh Det: -7.2%; Cruzain inh noDet: -4.4%

What do the screens show for `COc1cc(NC(=O)c2cccc(Cl)c2Cl)ccc1NC(=O)c1cc2ccccc2o1`?
Cruzain inh Det: -2.6%; Cruzain inh noDet: -5.5%

Results for O=C(CSc1ccc2ccccc2c1)Nc1nc2ccccc2[nH]1 ?
Cruzain inh Det: -1.2%; Cruzain inh noDet: 15.8µM*

What do the screens show for `O=C(O)Cc1sc(Nc2ccccc2)nc1-c1ccccc1`?
Cruzain inh Det: -17.5%; Cruzain inh noDet: -24.7%

Results for COC(=O)c1ccc(-c2csc(NC(=O)c3ccc(S(=O)(=O)N4CCc5ccccc5C4)cc3)n2)cc1 ?
Cruzain inh Det: 1.0%; Cruzain inh noDet: 6.31µM*

How did CCOc1ccccc1NC(=O)CSc1cn(CC(=O)N2CCCCCC2)c2ccccc12 do in these assays?
Cruzain inh Det: -3.4%; Cruzain inh noDet: -5.5%

What do the screens show for `Cc1ccc(-n2ncc(C(=O)NCCCN3CCN(c4cccc(Cl)c4)CC3)c2-n2cccc2)cc1`?
Cruzain inh Det: -4.2%; Cruzain inh noDet: 0.8%

What do the screens show for `O=C(CN1C(=O)S/C(=C\C=C\c2ccccc2)C1=O)Nc1ccc(O)cc1`?
Cruzain inh Det: -6.4%; Cruzain inh noDet: -4.5%

What do the screens show for `CC(C)c1ccccc1NC(=O)COC(=O)CCN1C(=O)/C(=C\C=C\c2ccccc2)SC1=S`?
Cruzain inh Det: -10.8%; Cruzain inh noDet: 15.8µM*

What do the screens show for `COc1cc(OC)cc(-n2nnc(-c3nc(-c4ccccc4Cl)no3)c2N)c1`?
Cruzain inh Det: -0.6%; Cruzain inh noDet: -1.1%

Results for O=C(NCc1ccco1)c1ccc2c(=O)n(CCC3=CCCCC3)c(=O)[nH]c2c1 ?
Cruzain inh Det: -0.1%; Cruzain inh noDet: 15.8µM*

What do the screens show for `O=C(c1ccc2c(c1)N(Cc1cccc(Cl)c1)C(=O)c1ccccc1S2(=O)=O)N1CCCCC1`?
Cruzain inh Det: -3.7%; Cruzain inh noDet: 1.9%

How did COc1cccc(C(=O)Nc2nc3ccc(S(=O)(=O)N4CCCC4)cc3s2)c1 do in these assays?
Cruzain inh Det: -8.6%; Cruzain inh noDet: -5.6%

How did Nc1c(S(=O)(=O)O)cc(S(=O)(=O)O)c2ccc(N=Nc3ccccc3)c(O)c12 do in these assays?
Cruzain inh Det: -0.2%; Cruzain inh noDet: -7.1%

Results for CCCCCN1C(C(=O)c2ccccc2)=C(NC(C)=O)c2ccccc2S1(=O)=O ?
Cruzain inh Det: -10.8%; Cruzain inh noDet: 4.3%

What do the screens show for `O=C(CN1CCSc2ccccc21)N1CCN(c2cccc(Cl)c2)CC1`?
Cruzain inh Det: -7.2%; Cruzain inh noDet: -9.4%

What do the screens show for `CN(C)c1ccc(C(=C2C=CC(=[N+](C)C)C=C2)c2ccc(N(C)C)cc2)cc1`?
Cruzain inh Det: -21.3%; Cruzain inh noDet: 20µM*!

Results for COc1ccc(C2=Nc3ccccc3N(CC(=O)Nc3cccc(C(C)=O)c3)C(=O)C2)cc1 ?
Cruzain inh Det: -2.2%; Cruzain inh noDet: inconclusive

How did CCOC(=O)c1c(NC(=O)CC2SC(N)=NC2=O)sc2c1CCC(C)C2 (stereo not drawn) do in these assays?
Cruzain inh Det: -11.7%; Cruzain inh noDet: inconclusive

Results for CCOc1ccc2c(c1)-c1c(ssc1=S)C(C)(C)N2C(=O)CSC1=NCCS1 ?
Cruzain inh Det: -6.5%; Cruzain inh noDet: 15.8µM*

What do the screens show for `COc1cc2c(cc1NC(=O)CSc1nnnn1-c1ccccc1)oc1ccccc12`?
Cruzain inh Det: 3.9%; Cruzain inh noDet: 31.6µM*

Results for O=C(COC(=O)c1cccs1)Nc1nc(-c2ccccc2)cs1 ?
Cruzain inh Det: -0.3%; Cruzain inh noDet: 10µM*

Results for Cc1nn(-c2ccccc2)c(N2CCCC2)c1/C=C1\N=C(c2ccc(OC(C)C)cc2)OC1=O ?
Cruzain inh Det: 1.41µM*; Cruzain inh noDet: 5.01µM*

What do the screens show for `COC(=O)c1sc(-c2ccccc2)cc1NC(=O)c1ccc(F)cc1`?
Cruzain inh Det: -3.1%; Cruzain inh noDet: 10µM*

What do the screens show for `Cc1ccc(NC(=O)CCCN2C(=O)/C(=C/C=C/c3ccccc3)SC2=S)cc1`?
Cruzain inh Det: -7.0%; Cruzain inh noDet: 31.6µM*

Results for CCc1ccc(-n2nc3ccc(NC(=O)c4ccc5c(c4)OCO5)cc3n2)cc1 ?
Cruzain inh Det: -1.1%; Cruzain inh noDet: 10µM*

From PubChem BioAssay
